Assay results published in PubChem BioAssay AID1159580 (chemical genetic matrix, 2015).
The campaign covered roughly 5,500 compounds. About 2,000 (36%) were called active. Roughly 18% stayed inconclusive and do not appear here. No stated cut-off is given here; in the data, active means normalized growth mostly below about 0.91 (no sharp cut-off); inconclusive means no clear call, values can overlap the other calls; inactive means mostly above about 0.92. Some of the results follow.

Experiment: chemical genetic growth profiling, strain panel (AID 1159580);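 further: tested at 20 µM; growth read once vehicle control cultures reached saturation at 30 °C; 1 = growth at the plate median or of vehicle wells; lower values mean less growth of the strain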
Conditions: growth OD

Measured: normalized growth

O=C(O)/C=C/C=C/c1ccccc1
active: S. cerevisiae deletion strains, locus YJR066W, strain TOR1, hits give low values 0.162 | S. cerevisiae deletion strains, locus YKL009W, strain mrt4, hits give low values 0.784 | S. cerevisiae deletion strains, locus YKL068W, hits give low values 0.854 | S. cerevisiae deletion strains, locus YKL085W, strain MDH1 (second series), hits give low values 0.773 | S. cerevisiae deletion strains, locus YKL085W, strain MDH1, hits give low values 0.773 | S. cerevisiae deletion strains, locus YKL160W, strain elf1, hits give low values 0.831 | S. cerevisiae deletion strains, locus YKR001C, strain vps1, hits give low values 0.792 | S. cerevisiae deletion strains, locus YKR026C, strain gcn3, hits give low values 0.808 | S. cerevisiae deletion strains, locus YKR091W, strain srl3, hits give low values 0.83 | S. cerevisiae deletion strains, locus YLL001W, strain dnm1, hits give low values 0.782 | S. cerevisiae deletion strains, locus YLL026W, hits give low values 0.831 | S. cerevisiae deletion strains, locus YLL041C, strain sdh2, hits give low values 0.829 | S. cerevisiae deletion strains, locus YLR027C, strain aat2, hits give low values 0.827 | S. cerevisiae deletion strains, locus YLR113W, strain HOG1, hits give low values 0.26 | S. cerevisiae deletion strains, locus YLR221C, strain rsa3, hits give low values 0.778 | S. cerevisiae deletion strains, locus YLR258W, strain gsy2, hits give low values 0.817 | S. cerevisiae deletion strains, locus YLR262C, strain YPT6 (second series), hits give low values 0.518 | S. cerevisiae deletion strains, locus YLR320W, strain mms22, hits give low values 0.771 | S. cerevisiae deletion strains, locus YLR342W, strain FKS1, hits give low values 0.812 | S. cerevisiae deletion strains, locus YLR357W, strain rsc2, hits give low values 0.732 | S. cerevisiae deletion strains, locus YLR370C, strain arc18, hits give low values 0.813 | S. cerevisiae deletion strains, locus YLR384C, strain iki3, hits give low values 0.827 | S. cerevisiae deletion strains, locus YML120C, strain ndi1, hits give low values 0.822 | S. cerevisiae deletion strains, locus YML124C, strain tub3, hits give low values 0.917 | S. cerevisiae deletion strains, locus YMR058W, strain fet3, hits give low values 0.793 | S. cerevisiae deletion strains, locus YMR078C, strain ctf18, hits give low values 0.9 | S. cerevisiae deletion strains, locus YMR125W, strain sto1, hits give low values 0.857 | S. cerevisiae deletion strains, locus YMR129W, hits give low values 0.824 | S. cerevisiae deletion strains, locus YMR205C, strain PFK2, hits give low values 0.826 | S. cerevisiae deletion strains, locus YMR231W, strain pep5, hits give low values 0.835 | S. cerevisiae deletion strains, locus YNL071W, strain lat1, hits give low values 0.775 | S. cerevisiae deletion strains, locus YNL183C, strain NPR1, hits give low values 0.168 | S. cerevisiae deletion strains, locus YNL209W, strain ssb2, hits give low values 0.863 | S. cerevisiae deletion strains, locus YNL248C, strain rpa49, hits give low values 0.832 | S. cerevisiae deletion strains, locus YNL250W, strain rad50, hits give low values 0.823 | S. cerevisiae deletion strains, locus YNL271C, strain bni1, hits give low values 0.772 | S. cerevisiae deletion strains, locus YNL298W, strain CLA4, hits give low values 0.692 | S. cerevisiae deletion strains, locus YNL322C, strain KRE1 (second series), hits give low values 0.746 | S. cerevisiae deletion strains, locus YNR049C, strain mso1, hits give low values 0.771 | S. cerevisiae deletion strains, locus YOL147C, strain pex11, hits give low values 0.927 | S. cerevisiae deletion strains, locus YOR001W, strain rrp6, hits give low values 0.794 | S. cerevisiae deletion strains, locus YOR070C, strain gyp1, hits give low values 0.831 | S. cerevisiae deletion strains, locus YOR080W, strain dia2, hits give low values 0.835 | S. cerevisiae deletion strains, locus YOR083W, strain WHI5, hits give low values 0.808 | S. cerevisiae deletion strains, locus YOR106W, strain vam3, hits give low values 0.793 | S. cerevisiae deletion strains, locus YOR144C, strain elg1, hits give low values 0.926 | S. cerevisiae deletion strains, locus YOR231W, strain MKK1, hits give low values 0.27 | S. cerevisiae deletion strains, locus YOR265W, strain rbl2, hits give low values 0.836 | S. cerevisiae deletion strains, locus YOR270C, strain vph1, hits give low values 0.687 | S. cerevisiae deletion strains, locus YOR290C, strain snf2, hits give low values 0.737 | S. cerevisiae deletion strains, locus YPL051W, strain arl3, hits give low values 0.83 | S. cerevisiae deletion strains, locus YPL078C, strain atp4, hits give low values 0.771 | S. cerevisiae deletion strains, locus YPL106C, strain sse1, hits give low values 0.821 | S. cerevisiae deletion strains, locus YPL240C, strain hsp82, hits give low values 0.806 | S. cerevisiae deletion strains, locus YPL256C, strain CLN2, hits give low values 0.226 | S. cerevisiae deletion strains, locus YPR119W, strain clb2, hits give low values 0.922 | S. cerevisiae deletion strains, locus YPR141C, strain kar3, hits give low values 0.877 | S. cerevisiae deletion strains, locus YPR163C, strain tif3, hits give low values 0.908
inactive: S. cerevisiae deletion strains, locus YLR039C, strain RIC1, hits give low values 0.832 | S. cerevisiae deletion strains, locus YLR058C, strain SHM2, hits give low values 0.98 | S. cerevisiae deletion strains, locus YLR102C, strain apc9, hits give low values 0.932 | S. cerevisiae deletion strains, locus YLR262C, strain YPT6, hits give low values 0.886 | S. cerevisiae deletion strains, locus YLR268W, strain sec22, hits give low values 0.887 | S. cerevisiae deletion strains, locus YLR330W, strain CHS5, hits give low values 0.952 | S. cerevisiae deletion strains, locus YLR342W, strain FKS1 (second series), hits give low values 0.882 | S. cerevisiae deletion strains, locus YLR371W, strain rom2, hits give low values 0.913 | S. cerevisiae deletion strains, locus YLR418C, strain cdc73, hits give low values 0.859 | S. cerevisiae deletion strains, locus YML016C, strain PPZ1, hits give low values 0.994 | S. cerevisiae deletion strains, locus YML032C, strain rad52, hits give low values 0.908 | S. cerevisiae deletion strains, locus YMR223W, strain ubp8, hits give low values 0.934 | S. cerevisiae deletion strains, locus YMR307W, strain GAS1, hits give low values 0.924 | S. cerevisiae deletion strains, locus YNL067W, strain RPL9B, hits give low values 0.954 | S. cerevisiae deletion strains, locus YNL153C, strain GIM3, hits give low values 0.952 | S. cerevisiae deletion strains, locus YNL233W, strain BNI4, hits give low values 0.949 | S. cerevisiae deletion strains, locus YNL307C, strain MCK1, hits give low values 0.93 | S. cerevisiae deletion strains, locus YNL322C, strain KRE1, hits give low values 0.985 | S. cerevisiae deletion strains, locus YNR052C, strain pop2, hits give low values 0.925 | S. cerevisiae deletion strains, locus YOL006C, strain TOP1, hits give low values 1.11 | S. cerevisiae deletion strains, locus YOL012C, strain htz1 1.04 | S. cerevisiae deletion strains, locus YOR061W, strain CKA2, hits give low values 0.973 | S. cerevisiae deletion strains, locus YOR069W, strain VPS5, hits give low values 0.974 | S. cerevisiae deletion strains, locus YOR136W, strain idh2, hits give low values 0.938 | S. cerevisiae deletion strains, locus YOR184W, strain ser1, hits give low values 0.928 | S. cerevisiae deletion strains, locus YOR316C, strain cot1, hits give low values 0.932 | S. cerevisiae deletion strains, locus YPL055C, strain LGE1, hits give low values 0.965 | S. cerevisiae deletion strains, locus YPR167C, strain met16, hits give low values 0.926 | S. cerevisiae deletion strains, strain wtn01, hits give low values 0.926 | S. cerevisiae strains, strain wild type, hits give low values 0.976
